# Laboratory results reported in PubChem BioAssay AID720697 (Broad Institute, 2013).
# Results with a measured potency or affinity are listed apart. Results filed as inconclusive are left out. Activity calls are given as the source filed them.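 Rule for the calls: active = signal loss with fitted half-maximal concentration at or below twice the top valid tested dose in every test run; inconclusive = runs disagree, flat 30 to 70% signal loss, or poor fit; inactive = all runs flat, opposite direction, or potency beyond limit.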
# Test: HEK293T cytotoxicity, dose response, cytotoxicity control for miR-122 modulator project, cell-based, inhibitor set, cherry-pick, set 2 (AID 720697)
# Settings: HEK293T viability, CellTiter-Glo luminescence, 48 h; series mostly up to 26 µM
row,Structure (SMILES),outcome
1,CCCNC(=O)N1C[C@@H]2[C@H](c3ccccc31)[C@H](CO)N2C(=O)C1CCOCC1,inactive
2,CN1[C@@H](CO)[C@@H]2c3ccccc3N(C(=O)Nc3cc(F)ccc3F)C[C@@H]21,inactive
3,COc1cccc(-c2nn(-c3ccccc3)cc2CO)c1,inactive
4,COC(=O)C[C@H]1CC[C@H]2[C@H](COc3ccc(NS(=O)(=O)c4ccc(F)cc4)cc3C(=O)N2C)O1,inactive
5,CN1C(=O)c2cc(NC(=O)c3ccc(C(F)(F)F)cc3)ccc2OC[C@H]2O[C@H](CC(=O)O)CC[C@@H]21,inactive
6,C[C@@H]1CN([C@H](C)CO)S(=O)(=O)c2ccc(C#CC3(O)CCCC3)cc2O[C@@H]1CN(C)C(=O)c1cccnc1,inactive
7,CNC(=O)C[C@H]1CC[C@H]2[C@@H](COc3ccc(NC(=O)c4cccc(OC)c4)cc3C(=O)N2C)O1,inactive
8,Cc1ccc(S(=O)(=O)NCCCNS(C)(=O)=O)cc1,inactive
9,C/C=C/c1ccc([C@H]2[C@@H](CO)N(C(=O)C3CC3)[C@H]2CN(C)C(=O)CC2CC2)cc1,inactive
10,CO[C@H]1CN(C)C(=O)c2ccc(NS(C)(=O)=O)cc2OC[C@H](C)N(C(=O)CN(C)C)C[C@H]1C,inactive
11,C[C@@H]1CN([C@@H](C)CO)S(=O)(=O)c2ccc(/C=C/c3ccccc3)cc2O[C@@H]1CN(C)C(=O)c1cccnc1,inactive
12,C/C=C/c1ccc([C@H]2[C@H](CO)N[C@H]2CN(C)S(=O)(=O)c2ccccc2)cc1,inactive
13,Cc1nc(C)c(C(=O)Nc2ccc(Oc3ccccc3)cc2)o1,inactive
14,CN1C(=O)c2cc(NC(=O)Nc3ccccc3Cl)ccc2OC[C@H]2O[C@H](CC(=O)O)CC[C@H]21,inactive
15,CCNC(=O)C[C@H]1CC[C@H]2[C@@H](COc3ccc(NC(=O)c4ccccc4)cc3C(=O)N2C)O1,inactive
16,O=c1c2c3c(sc2nc2n1CCC2)CCCC3,inactive
17,COc1cccc(CNC(=O)C[C@H]2CC[C@@H]3[C@@H](COc4ccc(NC(C)=O)cc4C(=O)N3C)O2)c1,inactive
18,C[C@@H]1CN([C@@H](C)CO)S(=O)(=O)c2ccc(C#CC3(O)CCCC3)cc2O[C@@H]1CN(C)C(=O)c1cccnc1,inactive

row,Structure (SMILES),outcome
1,CCOc1ccc(NC(=S)N(CCCN2CCCC2)Cc2cccn2Cc2ccc(Cl)cc2)cc1,inactive
2,CN(c1ccccc1)S(=O)(=O)c1ccc(C(=O)Nc2cccc(S(=O)(=O)N3CCOCC3)c2)cc1,inactive
3,COc1ccc(S(=O)(=O)Nc2ccc3c(c2)CC(=O)N([C@@H](C)CO)C[C@@H](C)[C@H](CN(C)Cc2ccc(C(F)(F)F)cc2)O3)cc1,inactive
4,O=C(CNCCC1=CCCCC1)Nc1ccccc1N1CCCCCC1,inactive
5,CCN(C[C@H]1N[C@H](CO)[C@H]1c1ccc(C2=CCCC2)cc1)C(=O)c1cccnc1,inactive
6,Cc1ccc(S(=O)(=O)Nc2ccc3c(c2)C(=O)N(C)[C@@H]2CC[C@H](CC(=O)NCCc4ccncc4)O[C@@H]2CO3)cc1,inactive
7,CCC(=O)N(C)C[C@H]1Oc2cc(C#CC3CCCCC3)ccc2S(=O)(=O)N([C@@H](C)CO)C[C@H]1C,inactive
8,Cc1ccc(-c2ccc3c(c2)O[C@H](CN(C)C(=O)CC2CC2)[C@H](C)CN([C@H](C)CO)S3(=O)=O)cc1,inactive
9,CN1C(=O)c2cc(NC(=O)Nc3ccccc3F)ccc2OC[C@@H]2O[C@@H](CC(=O)NCc3ccc(-c4ccccc4)cc3)CC[C@@H]21,inactive
10,CCOc1ccc(CCNC(=O)C2CCN(S(=O)(=O)N3CCC(C)CC3)CC2)cc1OCC,inactive
11,COc1ccc(-c2nc(NC(=O)CSc3nnc(C)s3)ns2)cc1,inactive
12,CCCNC(=O)Nc1ccc2c(c1)C(=O)N(C)[C@H]1CC[C@H](CC(=O)NC3CCC3)O[C@H]1CO2,inactive
13,CC(C)Oc1ccc(C(CCN)C2CCCCC2)cc1 (stereo unspecified),inactive
14,CCS(=O)(=O)Nc1ccc2c(c1)C(=O)N(C)[C@@H]1CC[C@@H](CC(=O)NCCCN3CCOCC3)O[C@@H]1CO2,inactive
15,CC(C)(C)c1ccc(S(=O)(=O)NCCc2ccncc2)cc1,inactive
16,COC(=O)C[C@H]1CC[C@H]2[C@H](COc3ccc(NC(=O)NC(C)C)cc3C(=O)N2C)O1,inactive
17,CN1C(=O)c2cc(NC(=O)c3cccs3)ccc2OC[C@H]2O[C@@H](CC(=O)NCCN3CCCCC3)CC[C@H]21,inactive
18,C[C@H](CO)N1C[C@H](C)[C@@H](CN(C)CC2CCCCC2)OCCCC[C@H](C)Oc2ccc(NC(=O)Nc3cccc4ccccc34)cc2C1=O,inactive
